# Laboratory results from PubChem BioAssay AID929 (National Center for Advancing Translational Sciences (NCATS), 2007).
# The other results are listed elsewhere or left out. Records with an inconclusive call do not appear. Active and inactive are the calls of the source. Calls follow the shape of the dose curve; as a rule, active = well fitted inhibition curve with a large enough effect in the main read-out, with a control signal flat; inconclusive = small, poorly fitted or top-dose-only effect, or a change in a side signal; inactive = no such curve, though single readings can be large or run the other way.
# Target: Caspase-1 (Homo sapiens) (UniProt P29466)
# Sequence (P29466 120-297 limits assumed): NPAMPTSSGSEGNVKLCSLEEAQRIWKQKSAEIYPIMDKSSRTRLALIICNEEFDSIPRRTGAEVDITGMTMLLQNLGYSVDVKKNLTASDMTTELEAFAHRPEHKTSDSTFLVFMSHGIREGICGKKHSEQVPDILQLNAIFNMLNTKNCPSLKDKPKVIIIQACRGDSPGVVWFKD
# Sequence (P29466 317-404 limits assumed): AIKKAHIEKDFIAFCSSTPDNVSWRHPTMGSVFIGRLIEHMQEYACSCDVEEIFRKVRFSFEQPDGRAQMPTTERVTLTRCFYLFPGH
# Experiment: Concentration-Response Counterscreen for Redox Active Inhibitors of Caspase-1: Cysteine
# Details: recombinant caspase-1, fluorogenic substrate, cysteine buffer; series mostly up to 57.5 µM
# Text: NIH Molecular Libraries Screening Centers Network [MLSCN]
# NIH Chemical Genomics Center [NCGC]
# PI Name: Dr. James Wells,
# Dr. Enrique Perez-Paya, Dr.Janice Williams, Dr. Dennis Wolan, a person
# The caspases (Cysteine Aspartyl Protease) comprise a related family of 14 dimeric proteases that are critical mediators of apoptosis (programmed cell death) and inflammation. The caspases represent an important class of drug targets for stroke, ischemia, cancer and inflammatory diseases. […] One goal of this project was to identify compounds that act as allosteric inhibitors via stabilizing the procaspase form of the enzyme. […]
# The biochemical assay was configured using purified caspase 1 at a high enzyme concentration to promote formation of the homodimers and thus facilitate the identification of allosteric inhibitors. […] After initiation of the assay with substrate the plates were rapidly read using an automated robotic system (Kalypsys, Inc.) to maintain consistent timing. […] Product formation was also measured after 1 hour. […]
# Caspase 1 was prepared in buffer (50 mM HEPES pH 7.5, 50 mM KCl, 200 mM NaCl, 10 mM Cys (Aldrich cat# 861677), 0.1% CHAPS) at a concentration of 66.6 nM and 3 uL was dispensed to all wells using black solid Kalypsys 1536-well plates. […] The plates were then exposed using 405 nm excitation/520 nm emission filters for 4 sec and read at 20 sec intervals for 3 min. […]
row,Structure (SMILES),outcome
1,Cc1nc2c(C(=O)NCc3ccc4c(c3)OCO4)c[nH]n2c(=O)c1Cc1ccccc1F,inactive
